Assay results as given in PubChem BioAssay (EPA / NIEHS).
Values joined by “and” are separate entries in the source; they are usually repeats but may differ in a detail not shown here. Identical values can stand only once. Results filed as inconclusive are left out. Some structures have more than one record in an assay (separate samples or runs), and their calls can disagree. Active and inactive are the calls of the source. How the source made its calls, unless noted: active means hit-call score of the fitted dose curve at least 0.9, where 1 is the maximum; inactive means score below 0.9.

Legend:
[1] = target: Transcriptional activator Myb (Homo sapiens) (UniProt P10242); test: ATG_Myb_CIS: Attagene CIS-FACTORIAL HepG2 Assay for human Myeloblastosis (Myb) Proto-Oncogene Transcription Factor (AID 2282986); settings: HepG2 Attagene CIS-FACTORIAL Myb reporter transcription; actives raise or lower the signal
Sequence of Transcriptional activator Myb (Homo sapiens) (P10242 whole entry, looked up): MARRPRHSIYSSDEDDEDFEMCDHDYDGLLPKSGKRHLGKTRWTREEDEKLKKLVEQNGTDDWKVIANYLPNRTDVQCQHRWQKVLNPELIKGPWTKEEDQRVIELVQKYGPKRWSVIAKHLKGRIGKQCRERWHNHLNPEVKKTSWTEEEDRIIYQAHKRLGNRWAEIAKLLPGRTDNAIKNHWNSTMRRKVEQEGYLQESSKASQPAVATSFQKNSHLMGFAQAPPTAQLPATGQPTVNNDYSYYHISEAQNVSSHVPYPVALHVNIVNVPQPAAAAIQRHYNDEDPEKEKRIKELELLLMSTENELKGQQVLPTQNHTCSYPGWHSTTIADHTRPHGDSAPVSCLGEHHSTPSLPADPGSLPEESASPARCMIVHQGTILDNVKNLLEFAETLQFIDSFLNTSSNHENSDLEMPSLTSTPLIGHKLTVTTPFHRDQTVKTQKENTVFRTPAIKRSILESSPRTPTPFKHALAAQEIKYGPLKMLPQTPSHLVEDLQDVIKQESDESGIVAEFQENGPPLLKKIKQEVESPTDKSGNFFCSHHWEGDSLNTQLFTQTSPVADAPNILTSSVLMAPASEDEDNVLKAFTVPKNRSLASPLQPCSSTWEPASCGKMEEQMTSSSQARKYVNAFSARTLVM
Summary of the method: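 Endogenous transcription factor activity at a Myb-responsive cis element is reported in human liver HepG2 cells after 24 h chemical treatment. Reporter mRNA is detected by RT-PCR and capillary electrophoresis fluorescence, with DMSO as baseline.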

[2] = target: Nuclear respiratory factor 1 (Homo sapiens) (UniProt Q16656); test: ATG_NRF1_CIS: Attagene CIS-FACTORIAL HepG2 Assay for human Nuclear Respiratory Factor 1 (NRF1) Orphan Gene (AID 2282987); settings: HepG2 NRF1 cis-element reporter, Attagene multiplex; actives raise or lower the signal
Sequence of Nuclear respiratory factor 1 (Homo sapiens) (Q16656 whole entry, looked up): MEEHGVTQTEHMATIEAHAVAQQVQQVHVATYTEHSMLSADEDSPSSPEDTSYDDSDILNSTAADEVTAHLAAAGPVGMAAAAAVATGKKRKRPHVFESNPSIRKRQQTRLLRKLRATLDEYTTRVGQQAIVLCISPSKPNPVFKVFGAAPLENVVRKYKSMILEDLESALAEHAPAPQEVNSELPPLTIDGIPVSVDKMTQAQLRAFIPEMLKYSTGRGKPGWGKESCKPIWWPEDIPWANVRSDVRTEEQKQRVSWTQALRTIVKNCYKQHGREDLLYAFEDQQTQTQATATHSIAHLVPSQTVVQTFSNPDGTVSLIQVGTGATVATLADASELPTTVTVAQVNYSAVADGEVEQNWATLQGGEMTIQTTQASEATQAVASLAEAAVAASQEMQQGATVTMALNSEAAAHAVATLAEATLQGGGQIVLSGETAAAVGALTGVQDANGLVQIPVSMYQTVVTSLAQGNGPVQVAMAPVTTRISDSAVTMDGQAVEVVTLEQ
Summary of the method: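 Human hepatoma HepG2 cells carrying transfected promoter-regulated reporter units were incubated with test chemicals for 24 h. Reporter transcripts were measured by RT-PCR plus capillary electrophoresis, and endpoints derived by bidirectional fitting with DMSO as baseline.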

[3] = ATG_NFI_CIS: Attagene CIS-FACTORIAL HepG2 Assay for human Nuclear Factor I (NFI) (AID 2282989); settings: HepG2 cis-regulatory reporter, NFI response element transcription; actives raise or lower the signal
Summary of the method: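 Endogenous TF activity in HepG2 cells transiently transfected with cis-element-driven multiplexed reporter units, read 24 h after dosing. Reporter mRNA quantified by RT-PCR, 6-FAM labelling, HpaI digestion and capillary electrophoresis; bidirectional fit versus DMSO.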

[4] = target: Myc proto-oncogene protein (Homo sapiens) (UniProt P01106); test: ATG_Myc_CIS: Attagene CIS-FACTORIAL HepG2 Assay for human Myelocytomatosis (Myc) Proto-Oncogene Transcription Factor (AID 2282990); settings: HepG2, Attagene cis-reporter transcription factor activity; actives raise or lower the signal
Sequence of Myc proto-oncogene protein (Homo sapiens) (P01106 whole entry, looked up): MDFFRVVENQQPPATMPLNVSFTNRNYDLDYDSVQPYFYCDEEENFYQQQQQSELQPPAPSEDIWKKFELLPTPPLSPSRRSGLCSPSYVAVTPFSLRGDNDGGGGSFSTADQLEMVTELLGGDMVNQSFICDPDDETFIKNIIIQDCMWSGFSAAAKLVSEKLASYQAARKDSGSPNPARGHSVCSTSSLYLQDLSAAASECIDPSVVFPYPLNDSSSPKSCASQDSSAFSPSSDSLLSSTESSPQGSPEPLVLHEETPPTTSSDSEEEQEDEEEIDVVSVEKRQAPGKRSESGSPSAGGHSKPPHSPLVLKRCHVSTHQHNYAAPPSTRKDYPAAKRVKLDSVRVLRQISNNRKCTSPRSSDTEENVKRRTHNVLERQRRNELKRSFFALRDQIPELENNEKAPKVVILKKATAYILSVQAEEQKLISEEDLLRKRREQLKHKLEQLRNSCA
Summary of the method: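 Multiplexed cis-reporter transcription in HepG2 cells after 24 h chemical treatment. Reporter mRNA measured by RT-PCR and capillary electrophoresis fluorescence; activity fitted bidirectionally against DMSO control.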

[5] = ATG_NRF2_ARE_CIS: Attagene CIS-FACTORIAL HepG2 Assay for human Nuclear Factor Erythroid 2 Related Factor 2 (NFR2) response to Antioxidant Response Elements (ARE) (AID 2282992); settings: HepG2 Attagene ARE/NRF2 reporter, transcription factor activity; actives raise or lower the signal
Summary of the method: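 Multiplexed reporter mRNA profiling in HepG2 after a 24 h chemical exposure. Curves fitted in both directions relative to DMSO negative control.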

[6] = ATG_Oct_MLP_CIS: Attagene CIS-FACTORIAL HepG2 Assay for human Octamer-Binding Transcription Factor (Oct) (AID 2282993); settings: HepG2 Attagene cis-factorial Oct reporter, mRNA; actives raise or lower the signal
Summary of the method: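 HepG2 cells transiently transfected with cis-element-driven reporter transcription units (endogenous TF activity); 24 h compound exposure. Reporter mRNA quantified by RT-PCR, 6-FAM labelling, HpaI digestion and capillary electrophoresis; bidirectional fit versus DMSO baseline.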

[7] = target: Cellular tumor antigen p53 (Homo sapiens) (UniProt P04637); test: ATG_p53_CIS: Attagene CIS-FACTORIAL HepG2 Assay for human p53 Transcription Factor (AID 2282994); settings: HepG2 p53 cis-element reporter, Attagene mRNA; actives raise or lower the signal
Sequence of Cellular tumor antigen p53 (Homo sapiens) (P04637 whole entry, looked up): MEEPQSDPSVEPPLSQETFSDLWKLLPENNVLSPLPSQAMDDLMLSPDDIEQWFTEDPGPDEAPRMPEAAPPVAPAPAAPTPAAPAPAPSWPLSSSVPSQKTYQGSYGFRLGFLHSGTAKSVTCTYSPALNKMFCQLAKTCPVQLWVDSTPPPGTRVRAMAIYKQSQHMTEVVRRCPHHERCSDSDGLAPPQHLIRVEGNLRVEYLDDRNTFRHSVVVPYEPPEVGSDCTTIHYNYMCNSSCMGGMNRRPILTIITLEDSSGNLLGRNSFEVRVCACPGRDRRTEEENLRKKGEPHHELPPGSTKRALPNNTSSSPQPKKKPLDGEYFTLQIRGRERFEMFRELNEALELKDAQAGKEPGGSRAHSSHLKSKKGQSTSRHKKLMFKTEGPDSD
Summary of the method: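 Multiplexed reporter mRNA assay in human HepG2 liver cells; cis-regulated units report endogenous factor activity. Values come from bidirectional curve fitting against DMSO negative control after 24 h treatment.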

[8] = BSK_3C_TissueFactor: BioMAP Diversity Plus: 3C Assay for Tissue Factor Biomarker Activity (AID 2282997); settings: BioMAP 3C HUVEC, tissue factor biomarker readout; actives raise or lower the signal
Summary of the method: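 Primary human umbilical vein endothelial cells in the 3C system were exposed to test chemical for 24 h, then Tissue Factor measured by ELISA. Activity was fitted bidirectionally against DMSO as negative control and baseline.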

[9] = BSK_3C_uPAR: BioMAP Diversity Plus: 3C Assay for Urokinase-type plasminogen activator receptor (uPAR) Biomarker Activity (AID 2282998); settings: BioMAP 3C HUVEC, uPAR biomarker ELISA; actives raise or lower the signal
Summary of the method: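 Primary human umbilical vein endothelial cells, 3C system; surface uPAR measured by ELISA 24 h after dosing. Cytotoxicity via SRB total protein in parallel cultures; bidirectional fit against DMSO.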

[10] = BSK_3C_VCAM1: BioMAP Diversity Plus: 3C Assay for Vascular cell adhesion molecule 1 (VCAM1) Biomarker Activity (AID 2282999); settings: BioMAP 3C HUVEC, VCAM1 ELISA, cytokine-stimulated; actives raise or lower the signal
Summary of the method: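 Human umbilical vein endothelial cells were dosed with compound for 24 h, after which cell-surface VCAM-1 was quantified by ELISA. Bidirectional curve fitting used DMSO as negative control and activity baseline.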

[11] = BSK_4H_Eotaxin3: BioMAP Diversity Plus: 4H Assay for Eotaxin 3 Biomarker Activity (AID 2283000); settings: primary human endothelial cells (HUVEC); actives raise or lower the signal
Summary of the method: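 HUVEC, 24 h post-dose, ELISA for Eotaxin-3/CCL26. Gain or loss of signal fitted bidirectionally vs DMSO baseline.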

[12] = target: human Peroxisome Proliferator-activated Receptor alpha (PPARa), PPARA (gene 5465) (UniProt Q07869); test: ATG_PPARa_TRANS: Attagene TRANS-FACTORIAL HepG2 Assay for human Peroxisome Proliferator-activated Receptor alpha (PPARa) (AID 2283001; active means hit-call score of the fitted dose curve at least 0.9, where 1 is the maximum)
Sequence of human Peroxisome Proliferator-activated Receptor alpha (PPARa), PPARA (gene 5465) (Q07869 whole entry, looked up, the tested form may be a part): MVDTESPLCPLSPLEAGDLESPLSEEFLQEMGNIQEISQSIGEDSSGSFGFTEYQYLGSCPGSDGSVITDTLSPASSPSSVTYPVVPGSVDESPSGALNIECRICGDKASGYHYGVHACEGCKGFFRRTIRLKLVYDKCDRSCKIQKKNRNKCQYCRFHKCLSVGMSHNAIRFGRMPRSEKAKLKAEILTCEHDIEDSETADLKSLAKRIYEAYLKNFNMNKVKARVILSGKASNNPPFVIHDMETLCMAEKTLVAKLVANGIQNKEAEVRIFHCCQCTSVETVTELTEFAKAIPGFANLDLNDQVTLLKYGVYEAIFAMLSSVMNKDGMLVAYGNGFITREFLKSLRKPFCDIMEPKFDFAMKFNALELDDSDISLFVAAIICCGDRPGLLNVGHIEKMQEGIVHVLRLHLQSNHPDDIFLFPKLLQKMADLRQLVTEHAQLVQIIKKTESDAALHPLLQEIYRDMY
Summary of the method: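 HepG2 cells transiently transfected with multiplexed GAL4-UAS reporter units and chimeric NR-Gal4 constructs were dosed for 24 h. Reporter mRNA was measured by RT-PCR with fluorescent labelling and capillary electrophoresis; gain of signal fitted against DMSO.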

[13] = read-out: Intercellular Adhesion Molecule 1 (ICAM1), ICAM1 (gene 3383); test: BSK_3C_ICAM1: BioMAP Diversity Plus: 3C Assay for Intercellular Adhesion Molecule 1 (ICAM1) Biomarker Activity (AID 2283003); settings: primary human endothelial cells (HUVEC); actives raise or lower the signal
Summary of the method: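 Primary human umbilical vein endothelial cells in the BioMAP 3C system were exposed to chemicals for 24 h, then ICAM-1 was quantified by ELISA. Activity was fitted bidirectionally against the DMSO negative control baseline.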

[14] = target: human Retinoic Acid Receptor beta (RARb), RARB (gene 5915) (UniProt P10826); test: ATG_RARb_TRANS: Attagene TRANS-FACTORIAL HepG2 Assay for human Retinoic Acid Receptor beta (AID 2283004; active means hit-call score of the fitted dose curve at least 0.9, where 1 is the maximum)
Summary of the method: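 HepG2 cells transiently transfected with multiplexed GAL4-UAS reporter units expressing chimeric NR–Gal4 fusions; 24 h compound exposure. Reporter mRNA quantified by RT-PCR, 6-FAM labelling, HpaI digestion and capillary electrophoresis; gain-of-signal fitted against DMSO baseline.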

[15] = target: Retinoic acid receptor alpha (Homo sapiens) (UniProt P10276); test: ATG_RARa_TRANS: Attagene TRANS-FACTORIAL HepG2 Assay for human Retinoic Acid Receptor alpha (RARa) (AID 2283005; active means hit-call score of the fitted dose curve at least 0.9, where 1 is the maximum;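 on AC50: potency for increased reporter signal meaning RARa activation over DMSO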)
Sequence of Retinoic acid receptor alpha (Homo sapiens) (P10276 whole entry, looked up, the tested form may be a part): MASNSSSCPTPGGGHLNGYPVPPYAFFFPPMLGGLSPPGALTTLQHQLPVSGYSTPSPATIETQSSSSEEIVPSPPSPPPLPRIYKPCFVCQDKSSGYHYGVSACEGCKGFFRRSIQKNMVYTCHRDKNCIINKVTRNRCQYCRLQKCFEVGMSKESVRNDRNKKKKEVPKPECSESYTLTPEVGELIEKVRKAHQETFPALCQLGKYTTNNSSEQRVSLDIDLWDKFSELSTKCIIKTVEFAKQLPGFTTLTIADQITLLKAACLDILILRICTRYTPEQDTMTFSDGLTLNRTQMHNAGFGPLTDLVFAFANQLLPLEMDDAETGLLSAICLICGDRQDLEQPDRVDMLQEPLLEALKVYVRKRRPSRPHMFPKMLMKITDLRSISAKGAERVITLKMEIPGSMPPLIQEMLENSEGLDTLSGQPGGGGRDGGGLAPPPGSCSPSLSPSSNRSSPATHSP
Summary of the method: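 HepG2 cells transiently transfected with multiple reporter units expressing chimeric RARα-GAL4 fusion, with GAL4-UAS-driven reporters. After 24 h compound exposure, reporter mRNA induction quantified by RT-PCR and capillary electrophoresis with fluorescent labeling; gain-of-signal fitted relative to DMSO control.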

[16] = BSK_3C_Proliferation: Cell Proliferation Assessment in the BioMAP Diversity Plus: 3C Assay (AID 2283006); settings: primary human endothelial cells (HUVEC);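 on AC50: potency may reflect either rise or fall in cell number versus DMSO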
Summary of the method: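 Human umbilical vein endothelial cells were grown sub-confluent and exposed to chemical for 48 h, then fixed with 10% TCA and stained with 0.1% sulforhodamine B; absorbance at 560 nm gave relative cell number, fitted bidirectionally against DMSO baseline.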

[17] = target: Peroxisome proliferator-activated receptor gamma (Homo sapiens) (UniProt P37231); test: ATG_PPARg_TRANS: Attagene TRANS-FACTORIAL HepG2 Assay for human Peroxisome Proliferator-activated Receptor-gamma (PPARg) (AID 2283007; active means hit-call score of the fitted dose curve at least 0.9, where 1 is the maximum)
Sequence of Peroxisome proliferator-activated receptor gamma (Homo sapiens) (P37231 whole entry, looked up): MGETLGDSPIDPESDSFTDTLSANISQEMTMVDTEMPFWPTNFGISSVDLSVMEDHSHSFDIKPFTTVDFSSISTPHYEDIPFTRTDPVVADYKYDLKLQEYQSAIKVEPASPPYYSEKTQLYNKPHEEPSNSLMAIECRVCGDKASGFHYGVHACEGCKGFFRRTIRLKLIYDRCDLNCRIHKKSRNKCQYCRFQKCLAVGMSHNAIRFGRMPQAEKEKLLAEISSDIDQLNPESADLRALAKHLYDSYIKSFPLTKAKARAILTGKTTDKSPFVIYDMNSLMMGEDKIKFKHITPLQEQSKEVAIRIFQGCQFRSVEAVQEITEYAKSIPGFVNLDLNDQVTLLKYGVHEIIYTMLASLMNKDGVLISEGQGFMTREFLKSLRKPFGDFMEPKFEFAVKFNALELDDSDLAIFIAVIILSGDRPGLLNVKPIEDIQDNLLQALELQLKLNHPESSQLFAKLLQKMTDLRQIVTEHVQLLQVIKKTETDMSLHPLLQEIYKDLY
Summary of the method: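 Human hepatoma HepG2, transient MRTU transfection, 24 h treatment. mRNA reporter signal by RT-PCR plus capillary electrophoresis, fluorescence detection; fitted for increase over DMSO negative control.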

[18] = target: Nuclear receptor subfamily 1 group I member 2 (Homo sapiens) (UniProt O75469); test: ATG_PXR_TRANS: Attagene TRANS-FACTORIAL HepG2 Assay for human Pregnane X Receptor (PXR) (AID 2283008; active means hit-call score of the fitted dose curve at least 0.9, where 1 is the maximum)
Sequence of Nuclear receptor subfamily 1 group I member 2 (Homo sapiens) (O75469 whole entry, looked up, the tested form may be a part): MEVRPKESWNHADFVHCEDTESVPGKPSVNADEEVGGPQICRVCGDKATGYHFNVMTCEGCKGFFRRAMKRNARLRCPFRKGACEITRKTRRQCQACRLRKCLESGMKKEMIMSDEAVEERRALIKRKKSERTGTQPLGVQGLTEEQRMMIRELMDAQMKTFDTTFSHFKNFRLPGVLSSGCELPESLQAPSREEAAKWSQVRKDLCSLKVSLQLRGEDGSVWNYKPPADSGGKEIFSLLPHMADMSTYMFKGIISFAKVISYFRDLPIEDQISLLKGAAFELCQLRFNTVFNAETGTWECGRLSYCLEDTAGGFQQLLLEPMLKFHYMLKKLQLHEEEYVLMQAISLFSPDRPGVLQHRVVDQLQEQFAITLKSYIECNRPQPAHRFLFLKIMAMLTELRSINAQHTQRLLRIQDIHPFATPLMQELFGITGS
Summary of the method: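 Measures mRNA induction of a GAL4-UAS-driven reporter in human HepG2 cells transiently expressing PXR fused to Gal4, following 24 h treatment. DMSO served as negative control and baseline.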

[19] = target: human Retinoic Acid Receptor gamma (RARg), RARG (gene 5916) (UniProt P13631); test: ATG_RARg_TRANS: Attagene TRANS-FACTORIAL HepG2 Assay for human Retinoic Acid Receptor gamma (RARg) (AID 2283009; active means hit-call score of the fitted dose curve at least 0.9, where 1 is the maximum)
Sequence of human Retinoic Acid Receptor gamma (RARg), RARG (gene 5916) (P13631 whole entry, looked up, the tested form may be a part): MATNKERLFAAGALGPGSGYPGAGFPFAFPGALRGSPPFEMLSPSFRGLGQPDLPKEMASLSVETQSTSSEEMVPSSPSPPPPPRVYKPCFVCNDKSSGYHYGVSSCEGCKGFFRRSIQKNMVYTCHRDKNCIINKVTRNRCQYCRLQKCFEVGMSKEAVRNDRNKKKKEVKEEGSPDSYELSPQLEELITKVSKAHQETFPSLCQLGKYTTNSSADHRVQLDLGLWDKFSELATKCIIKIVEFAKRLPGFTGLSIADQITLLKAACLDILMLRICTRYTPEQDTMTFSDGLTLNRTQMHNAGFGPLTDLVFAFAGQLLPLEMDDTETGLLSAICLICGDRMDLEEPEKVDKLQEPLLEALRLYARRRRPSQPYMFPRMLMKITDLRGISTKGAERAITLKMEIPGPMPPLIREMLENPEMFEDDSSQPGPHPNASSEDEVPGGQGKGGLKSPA
Summary of the method: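 HepG2 cells transiently transfected with multiplexed reporter units expressing chimeric RARg-GAL4 and GAL4-UAS-driven reporters; 24 h compound exposure. Reporter mRNA quantified by RT-PCR with fluorescent labelling and capillary electrophoresis; gain-of-signal fitted relative to DMSO baseline.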

[20] = target: human Peroxisome Proliferator-activated Receptor delta (PPARd), PPARD (gene 5467) (UniProt Q03181); test: ATG_PPARd_TRANS: Attagene TRANS-FACTORIAL HepG2 Assay for human Peroxisome Proliferator-activated Receptor delta (PPARd) (AID 2283002; active means hit-call score of the fitted dose curve at least 0.9, where 1 is the maximum)
Sequence of human Peroxisome Proliferator-activated Receptor delta (PPARd), PPARD (gene 5467) (Q03181 whole entry, looked up, the tested form may be a part): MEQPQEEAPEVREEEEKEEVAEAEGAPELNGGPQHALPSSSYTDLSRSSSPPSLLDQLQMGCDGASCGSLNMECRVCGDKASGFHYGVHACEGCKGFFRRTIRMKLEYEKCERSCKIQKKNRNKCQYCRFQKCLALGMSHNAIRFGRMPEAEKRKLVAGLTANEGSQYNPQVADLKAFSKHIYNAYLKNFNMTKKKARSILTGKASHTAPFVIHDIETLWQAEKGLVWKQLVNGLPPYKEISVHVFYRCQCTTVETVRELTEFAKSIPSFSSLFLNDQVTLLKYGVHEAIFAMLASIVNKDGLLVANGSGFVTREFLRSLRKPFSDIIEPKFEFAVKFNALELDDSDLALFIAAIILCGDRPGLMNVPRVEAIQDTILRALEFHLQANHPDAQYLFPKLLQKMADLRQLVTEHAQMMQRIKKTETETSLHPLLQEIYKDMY
Summary of the method: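 Multiplexed trans-activation format: HepG2 liver cells expressing exogenous NR-Gal4 chimeras and GAL4-UAS reporters were exposed for 24 h. Reporter mRNA was detected by RT-PCR with capillary electrophoresis fluorescence; activity fitted as gain of signal relative to DMSO.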

Measured: AC50

Cc1c(F)c(F)c(COC(=O)C2C(/C=C(\Cl)C(F)(F)F)C2(C)C)c(F)c1F (stereo not drawn)
active: [15] 36.7 µM | [16] 20 µM | [18] 22.6 µM
not listed: [20]
inactive: all other assays above

CNC(=O)ON=CC(C)(C)SC
inactive: [1] | [2] | [3] | [4] | [5] | [6] | [7] | [8] | [9] | [10] | [11] | [12] | [13] | [14] | [15] | [17] | [18]
active: [2] 43.4 µM

CNC(=S)S
inactive: [1] | [2] | [3] | [4] | [6] | [7] | [8] | [9] | [12] | [20] | [13] | [17] | [18]
active: [5] 26.7 µM and 17.6 µM | [6] 50 µM | [10] 12.2 µM | [11] 27.6 µM

C=CC1(C)OC(=O)N(c2cc(Cl)cc(Cl)c2)C1=O (stereo not drawn)
inactive: [1] | [2] | [3] | [4] | [5] | [6] | [7] | [8] | [9] | [10] | [11] | [12] | [20] | [13] | [17] | [18]
active: [17] 37.6 µM and 65.6 µM | [18] 23.2 µM and 79.2 µM

CO/C=C(/C(=O)OC)c1ccccc1Oc1cc(Oc2ccccc2C#N)ncn1
active: [2] 65.6 µM | [6] 15.6 µM | [8] 21.1 µM and 24.6 µM | [9] 13.3 µM [middle of 4 runs] | [10] 21.1 µM | [11] 24.8 µM [middle of 4 runs] | [13] 32.6 µM | [18] 354 nM [middle of 5 runs]
inactive: [1] | [2] | [4] | [5] | [6] | [7] | [8] | [10] | [12] | [20] | [13] | [14] | [15] | [17] | [18] | [19]

COc1nc(NC(C)C)nc(NC(C)C)n1
inactive: [1] | [2] | [3] | [4] | [5] | [6] | [7] | [8] | [9] | [10] | [11] | [12] | [20] | [13] | [14] | [15] | [16] | [17] | [18] | [19]
active: [6] 41.1 µM

CCNc1nc(Cl)nc(NC(C)C)n1
inactive: [1] | [2] | [4] | [5] | [6] | [7] | [8] | [9] | [10] | [11] | [12] | [20] | [13] | [17] | [18]
active: [18] 24.7 µM and 26.1 µM and 28.1 µM
